PubChem BioAssay (NCI)
Compounds without any hit were thinned out: in the full panel of roughly 83,000, 20% have a hit.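 Activity criterion: percent growth below 10, measured after cells in 96-well plates were exposed to a single compound concentration for 48 hours.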 Unmarked numbers belong to inactive results. The source made the active and inactive calls.

How the values were obtained:
Experiment in all cases: NCI-60 one-dose screen, 48 h (100 = growth as untreated, 0 = no growth, -100 = all killed)
Conditions in all cases: 10 µM unless noted
[1] = system: T-47D breast
[2] = system: BT-549 breast
[3] = system: MDA-MB-435 melanoma
[4] = system: SW-620 colon
[5] = system: MCF7 breast
[6] = system: HCT-116 colon
[7] = system: HCC-2998 colon
[8] = system: KM12 colon

Question: Which growth [1] does the source give for `CC1CCN(CC(=O)Nn2c(COc3ccccc3)nc3ccccc3c2=O)CC1` here?
Answer: 67.8%

Question: What about the growth [2] of the same molecule?
Answer: 97.9%

Question: And the growth [3]?
Answer: 5.85% (active)

Question: What about the growth [4] of the same molecule?
Answer: 57.2%

Question: And the growth [5]?
Answer: 42.4%

Question: What about the growth [6] of the same molecule?
Answer: 81.9%

Question: And the growth [7]?
Answer: 89.9%

Question: For `COc1ccc2c(c1)c(-c1nn3cc(-c4ccncc4)nc3s1)cn2C`, which growth [1] is on record?
Answer: 42.4%

Question: What about the growth [2] of the same molecule?
Answer: 71.5%

Question: What about the growth [3] of the same molecule?
Answer: 96.3%

Question: What about the growth [4] of the same molecule?
Answer: 69.5%

Question: What about the growth [5] of the same molecule?
Answer: 19.3%

Question: And the growth [6]?
Answer: 55.1%

Question: What about the growth [7] of the same molecule?
Answer: 87.2%

Question: Which growth [1] does the source give for `N#Cc1c(-c2cccs2)c(C#N)c(=O)n(Cc2nc3ccccc3[nH]2)c1N` here?
Answer: 74.8%

Question: What about the growth [2] of the same molecule?
Answer: 102%

Question: What about the growth [3] of the same molecule?
Answer: 110%

Question: What about the growth [4] of the same molecule?
Answer: 95.6%

Question: What about the growth [5] of the same molecule?
Answer: 66.1%

Question: What about the growth [6] of the same molecule?
Answer: 100%

Question: What about the growth [7] of the same molecule?
Answer: 116%

Question: What does the source list for `COc1ccc(/C=N\NC(=O)c2cnn(CC(O)c3ccccc3)c2N)cc1OCc1ccc(Cl)cc1` (stereo unspecified)?
Answer: growth [1]: 56.9%; growth [2]: 109%; growth [3]: 78.7%; growth [4]: 64.5%; growth [5]: 60.8%; growth [6]: 49.4%; growth [7]: 108%

Question: What does the source list for `Clc1ccc2[nH]cc(-c3nn4cc(-c5ccncc5)nc4s3)c2c1`?
Answer: growth [1]: 6.38% (active); growth [2]: -54.3% (active); growth [3]: 51%; growth [4]: 50.7%; growth [5]: 24.2%; growth [6]: 10.8%; growth [7]: 85.3%

Question: Which results are given for `CC(=O)OC[C@@]12Oc3c(cccc3-c3ccc(O)c4c3O[C@]3(COC(C)=O)C(=C4O)C(=O)C[C@H](C)[C@@H]3OC(C)=O)C(O)=C1C(=O)C[C@H](C)[C@@H]2OC(C)=O`?
Answer: growth [1]: 4.37% (active); growth [2]: -1.88% (active); growth [3]: 13%; growth [4]: 17.8%; growth [5]: 5.84% (active); growth [6]: 10.8%; growth [7]: 23.7%

Question: For `CN1CCN(CCNc2nc(-c3cccc(NS(=O)(=O)c4cccc5c(N(C)C)cccc45)c3)cs2)CC1`, which growth [1] is on record?
Answer: 39.6%

Question: And the growth [2]?
Answer: 58.6%

Question: What about the growth [3] of the same molecule?
Answer: 66%

Question: And the growth [4]?
Answer: 70.5%

Question: And the growth [5]?
Answer: 11.1%

Question: What about the growth [6] of the same molecule?
Answer: 32.2%

Question: And the growth [7]?
Answer: 49.5%

Question: Which results are given for `O=C(CCCCCCN1CC(=O)N2[C@@H](c3cccs3)c3[nH]c4ccccc4c3C[C@H]2C1=O)NO`?
Answer: growth [1]: 42.7%; growth [2]: 104%; growth [3]: 80.8%; growth [4]: 82.7%; growth [5]: 52.1%; growth [6]: 60.5%; growth [7]: 101%

Question: Which growth [1] does the source give for `Cc1ncn(-c2ccc(/C=N/Nc3ccnc4cc(Cl)ccc34)cc2)c1C` here?
Answer: -61.6% (active)

Question: And the growth [2]?
Answer: -93.7% (active)

Question: What about the growth [3] of the same molecule?
Answer: -80.2% (active)

Question: What about the growth [4] of the same molecule?
Answer: -60.4% (active)

Question: What about the growth [5] of the same molecule?
Answer: -69.1% (active)

Question: What about the growth [6] of the same molecule?
Answer: -83.6% (active)

Question: What about the growth [7] of the same molecule?
Answer: -44.5% (active)

Question: `Clc1cccc(/C=N/Nc2nc(N/N=C/c3cccc(Cl)c3)nc(N3CCCCC3)n2)c1` was tested. Which growth [1] did it give?
Answer: 76%

Question: What about the growth [2] of the same molecule?
Answer: 94.9%

Question: What about the growth [3] of the same molecule?
Answer: 90.4%

Question: What about the growth [4] of the same molecule?
Answer: 103%

Question: And the growth [5]?
Answer: 83.1%

Question: What about the growth [6] of the same molecule?
Answer: 97.2%

Question: And the growth [7]?
Answer: 108%

Question: Which results are given for `NS(=O)(=O)c1nnc(/N=C/c2c(O)[nH]c3ccccc23)s1`?
Answer: growth [1]: 85.2%; growth [2]: 98.8%; growth [3]: 103%; growth [4]: 106%; growth [5]: 87.6%; growth [6]: 94.5%; growth [7]: 107%

Question: `Cc1cc(C)cc(NC2=C(Cl)C(=O)c3nc(C)ccc3C2=O)c1` was tested. Which growth [1] did it give?
Answer: -20% (active)

Question: What about the growth [2] of the same molecule?
Answer: 66.6%

Question: What about the growth [3] of the same molecule?
Answer: -78.8% (active)

Question: What about the growth [4] of the same molecule?
Answer: -6.15% (active)

Question: And the growth [5]?
Answer: -44.4% (active)

Question: What about the growth [6] of the same molecule?
Answer: 9.38% (active)

Question: What about the growth [7] of the same molecule?
Answer: 77.6%

Question: What does the source list for `CC1=C(C)C(=O)C(Nc2cccc(C)c2)=C(Br)C1=O`?
Answer: growth [1]: 4.47% (active); growth [2]: 106%; growth [3]: 109%; growth [4]: 107%; growth [5]: 75.7%; growth [6]: 76.9%; growth [7]: 111%; growth [8]: 105%

Question: Which results are given for `CN1CCN(c2ccc(Nc3nc(NCCCNS(=O)(=O)c4cccc5ccccc45)c4sccc4n3)cc2)CC1`?
Answer: growth [1]: -2.47% (active); growth [2]: -87.3% (active); growth [3]: -73% (active); growth [4]: -0.438% (active); growth [5]: -20.9% (active); growth [6]: -73% (active); growth [7]: -51.4% (active)

Question: What does the source list for `C/C(=N\NC(=O)Nc1ccccc1)c1nnn(-c2ccc([N+](=O)[O-])cc2)c1C`?
Answer: growth [1]: 98.2%; growth [2]: 111%; growth [3]: 104%; growth [4]: 104%; growth [5]: 97.9%; growth [6]: 99.5%; growth [7]: 106%
